Experimental data taken from PubChem BioAssay (NCI).
About 83,000 compounds went through this panel and 20% of them were active in at least one assay; those are over-represented in the sample as a whole.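 Plates (96-well) were seeded with cells, treated with compound at one concentration, and incubated for 48 hours before percent growth was determined.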 Active and inactive are the calls of the source. How the source made its calls: active means growth percent below 10; inactive means the rest.

Experiments:
Test in all cases: NCI-60 one-dose screen, 48 h (100 = growth as untreated, 0 = no growth, -100 = all killed)
Conditions in all cases: 10 µM unless noted
[1] = test system: SK-MEL-2 melanoma
[2] = test system: EKVX NSCLC
[3] = test system: SN12C renal
[4] = test system: UO-31 renal
[5] = test system: TK-10 renal
[6] = test system: ACHN renal
[7] = test system: CAKI-1 renal
[8] = test system: A498 renal
[9] = test system: CCRF-CEM leukemia
[10] = test system: MOLT-4 leukemia
[11] = test system: SR leukemia
[12] = test system: RPMI-8226 leukemia
[13] = test system: OVCAR-8 ovarian
[14] = test system: OVCAR-5 ovarian
[15] = test system: OVCAR-4 ovarian
[16] = test system: SK-OV-3 ovarian
[17] = test system: IGROV1 ovarian
[18] = test system: OVCAR-3 ovarian
[19] = test system: HS 578T breast
[20] = test system: NCI/ADR-RES ovarian

Measured: growth

C=C1CC[C@@H]2C(C)(C)[C@@H](O)CC[C@@]2(C)[C@@H]1COc1ccc2ccc(=O)oc2c1
inactive: [1] 88.3% | [2] 60.3% | [3] 74.9% | [4] 52.6% | [5] 95% | [6] 80.1% | [7] 73.5% | [8] 68.9% | [9] 60.8% | [10] 47.4% | [11] 73.2% | [12] 50.7% | [13] 83.4% | [14] 117% | [15] 67.5% | [16] 112% | [17] 95.3% | [18] 78.3% | [19] 101% | [20] 61.7%

CC(C)CCN(CCC(C)C)CC(O)c1cc2c(c3ccccc13)CCCC2 (stereo not given)
inactive: [1] 76.4% | [2] 73% | [3] 68.6% | [4] 48.7% | [5] 102% | [6] 52.4% | [7] 77.2% | [8] 52.5% | [9] 65.6% | [10] 55.6% | [11] 11.8% | [12] 49.3% | [13] 81.6% | [14] 71.5% | [15] 78.2% | [16] 76.8% | [17] 64.2% | [18] 85% | [19] 80.6% | [20] 71.8%

COC(=O)c1cc(Br)ccc1O
inactive: [1] 101% | [2] 113% | [3] 99.5% | [4] 95.1% | [5] 95.5% | [6] 99.5% | [7] 101% | [8] 101% | [9] 98.6% | [10] 103% | [11] 89.2% | [12] 94.5% | [13] 103% | [14] 100% | [15] 110% | [16] 108% | [17] 110% | [18] 117% | [19] 117% | [20] 107%

COc1ccc(-c2n[nH]c(=O)c3nc(NC(=S)Nc4ccc(Oc5ccccc5)cc4)sc23)cc1
inactive: [1] 98.6% | [2] 106% | [3] 100% | [4] 77.1% | [5] 92.8% | [6] 105% | [7] 87.3% | [8] 80.4% | [9] 81.2% | [10] 96.9% | [11] 81.6% | [12] 82.8% | [13] 86.5% | [14] 104% | [15] 95% | [16] 94.9% | [17] 104% | [18] 105% | [19] 97.7% | [20] 108%

Nc1c(C(=O)Nc2cccc(Cl)c2)sc2nc3c(cc12)CCCC3
inactive: [1] 86.6% | [2] 94.8% | [3] 97.6% | [4] 90.3% | [5] 85.1% | [6] 94.4% | [7] 91.3% | [8] 87.6% | [9] 87.1% | [10] 84.8% | [11] 53.9% | [12] 93.6% | [13] 93% | [14] 93.4% | [15] 90.9% | [16] 96.2% | [17] 106% | [18] 103% | [19] 97.7% | [20] 101%

O=C(/C=C(O)/C=C/c1cccc2[nH]ccc12)/C=C/c1cccc2[nH]ccc12
active: [12] 2.9%
inactive: [1] 85.9% | [2] 97.8% | [3] 82.5% | [4] 52% | [5] 83.9% | [6] 84.4% | [7] 74.6% | [8] 112% | [9] 65.4% | [10] 59.2% | [11] 10.3% | [13] 72.6% | [14] 99.7% | [15] 91.7% | [16] 85.6% | [17] 70.3% | [18] 103% | [19] 91% | [20] 87.6%

CCN(CC)CCCN1C(=O)c2c(c(C)c3c(oc4ccc(O)cc43)c2C)C1=O
inactive: [1] 94.7% | [2] 101% | [3] 63.4% | [4] 63.7% | [6] 25.9% | [7] 82.4% | [8] 94.8% | [10] 83.2% | [11] 19.1% | [14] 103% | [16] 109% | [17] 75.2% | [18] 55.7% | [19] 81.2%
active: [5] -27.4% | [9] -19.7% | [12] -15.7% | [13] -31.8% | [15] -35.5% | [20] -62.9%
